Shown are actives, neighbours in structure and some others; about 27% of the full set was active somewhere.
CYP2C19 activ: human CYP2C19 activators, primary screen, biochemical, luminescence | recombinant CYP2C19, luciferin-H EGE luminescence; stronger effect = higher value; 0 = fully inhibited enzyme, 1 = untreated enzyme | 96,000 tested, under 10 active | activation factor at 5 µM | Cytochrome P450 2C19 (Homo sapiens), P33261 | AID 1025, 2008;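 active = activation factor of at least 2 at 5 µM in the primary screen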
CYP2C19 inh: blockers of cytochrome P450 2C19 activity – biochemical, luminescence, ADME assay, primary screen | P33261 | CYP2C19 Supersomes, luciferin-H EGE luminescence, 30 min | inhibition, % at 5 µM | hit rate 21% among 96,000 | AID 778, 2007;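 active = CYP2C19 inhibition above a set limit at 5 µM in the primary screen, cut at about 50% in these data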
CYP2C9 act: human CYP2C9 activators, primary screen, biochemical, luminescence; recombinant CYP2C9, luciferin-H conversion; stronger effect = higher value; factor 1 = untreated enzyme, 0 = blocked; activation factor at 5 µM; hit rate 1.4% among 96,000;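 active = activation factor of 2 or more for CYP2C9 at a 5 µM dose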
CYP2C9 inhib: blockers of cytochrome P450 2C9 activity – biochemical, luminescence, ADME assay, primary screen | hit rate 20% among 96,000 | P11712 | AID 777, 2007 | inhibition, % at 5 µM | CYP2C9 Supersomes, luciferin-H conversion;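 active = blocking of liver enzyme CYP2C9 beyond about 50% at 5 µM, limit read from the data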
sEH act: soluble epoxide hydrolase activators, primary screen, biochemical, human sEH. Bifunctional epoxide hydrolase 2 (Homo sapiens), P34913. purified human sEH enzymatic activity, activator screen. activation, % at 2 µM. hit rate 0.04% among 91,000. AID 717, 2007; in the data active = activation above about 37%
Target sequence (P34913 whole entry, looked up): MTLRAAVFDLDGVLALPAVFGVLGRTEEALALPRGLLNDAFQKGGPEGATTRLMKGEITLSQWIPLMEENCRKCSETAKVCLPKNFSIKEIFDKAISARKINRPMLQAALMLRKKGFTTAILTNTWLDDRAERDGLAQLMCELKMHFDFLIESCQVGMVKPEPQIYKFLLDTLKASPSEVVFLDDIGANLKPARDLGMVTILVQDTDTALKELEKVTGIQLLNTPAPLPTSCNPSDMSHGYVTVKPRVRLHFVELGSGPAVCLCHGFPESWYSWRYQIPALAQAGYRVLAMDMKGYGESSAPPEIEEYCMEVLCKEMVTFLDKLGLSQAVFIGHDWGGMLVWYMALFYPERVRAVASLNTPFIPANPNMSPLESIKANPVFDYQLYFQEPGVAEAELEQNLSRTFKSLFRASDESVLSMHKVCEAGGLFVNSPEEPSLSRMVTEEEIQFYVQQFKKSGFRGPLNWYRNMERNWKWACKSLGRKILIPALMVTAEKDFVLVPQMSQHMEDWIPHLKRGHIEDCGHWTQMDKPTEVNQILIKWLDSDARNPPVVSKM
sEH inh: soluble epoxide hydrolase inhibitors, primary screen, biochemical, human sEH | hit rate 0.34% among 91,000 | recombinant human sEH enzymatic activity assay | inhibition, % at 2 µM | AID 707, 2007 | Bifunctional epoxide hydrolase 2 (Homo sapiens), P34913; in the data active = inhibition above about 80%
Of the large screens only hits and unclear results are named; the others gave an inactive call.

O=S(=O)(Nc1nc(-c2sccc2Cl)cs1)c1cc(Cl)ccc1Cl	CYP2C19 inh 90, CYP2C9 inhib 99
Cc1cccc(C)c1Nc1nc2ccccc2o1	CYP2C9 inhib 64.3 (no result: sEH act, sEH inh)
CCNC(=O)NC(=O)COC(=O)c1ccccc1SCC(=O)NC(=O)NCC	CYP2C19 inh 56, CYP2C9 inhib 83
CCN1C(=O)c2cccc3c(NC(=O)c4cccc(N5C(=O)CCC5=O)c4)ccc1c23	none
CSc1nc(C)cc(OCCNS(=O)(=O)c2ccc(C)cc2)n1	none (no result: CYP2C19 activ, CYP2C19 inh, CYP2C9 act, CYP2C9 inhib)
COc1ccc(N2C(=O)CSC23C(=O)N2CCCc4cccc3c42)cc1 (stereo unspecified)	none
OCCN(Cc1ccccc1)Cc1ccccc1Cl	CYP2C19 inh 80.6
CC(=O)N1c2ccccc2C(C)(C)C2CCC(C)CC21 (stereo unspecified)	none (no result: CYP2C19 activ, CYP2C19 inh, CYP2C9 act, CYP2C9 inhib)
Cc1sc2nc(SCC(=O)c3cccs3)n(Cc3ccco3)c(=O)c2c1C	none
O=c1oc2ccccc2c2nccnc12	none
CC(OC(=O)c1cc2sccc2n1C)C(=O)NCc1ccc(F)cc1 (stereo unspecified)	CYP2C19 inh 78.5, CYP2C9 inhib 74.4
COC(=O)C1CCN(C(=O)C2CCCCC2)CC1	CYP2C19 inh 65.9
C/C(=C\c1ccco1)C1C(C#N)=C(N)OC2=C1C(=O)CC(C)(C)C2 (stereo unspecified)	CYP2C19 inh 93, CYP2C9 inhib 91
COc1cc([N+](=O)[O-])ccc1NC(=O)CN(C)C	none
Cc1cc2oc(=O)cc(CN3CCN(S(=O)(=O)c4ccc5c(c4)OCCO5)CC3)c2cc1C	CYP2C19 inh 58.2, CYP2C9 inhib 83.7 (no result: sEH act, sEH inh)
O=C(CCCCn1c(=O)c2ccccc2n(Cc2ccc(F)cc2)c1=O)NCc1ccco1	CYP2C19 inh 81.4, CYP2C9 inhib 84.9 (no result: sEH act, sEH inh)
FC(F)C(F)(F)C(F)(F)C(F)(F)c1cc(-c2ccccc2)n[nH]1	CYP2C19 inh 85.3, CYP2C9 inhib 76.4 (no result: sEH act, sEH inh)
Cc1ccc(-c2cc(C(=O)NCCCn3ccnc3)c3cc(Br)ccc3n2)o1	CYP2C19 inh 94, CYP2C9 inhib 100
CCOC(=O)CCc1nc2ccccc2[nH]1	CYP2C19 inh 68.8
Cc1ccc2nc(-c3ccc(NC(=O)C4CCCO4)cc3)[nH]c2c1 (stereo unspecified)	CYP2C19 inh 61.9, CYP2C9 inhib 54.0
O=C(NCCCCc1ccccc1)C1CC(c2ccccc2[N+](=O)[O-])=NO1 (stereo unspecified)	CYP2C19 inh 51
CCCOc1ccc(N2C(=O)CC(S/C(N)=N/N=C(\C)c3cccs3)C2=O)cc1 (stereo unspecified)	none
Cc1ccc(N2C(=O)N(CC(=O)NCc3ccc(Cl)cc3)C(=O)C2C)cc1 (stereo unspecified)	CYP2C19 inh 74 (no result: sEH act, sEH inh)
Cc1cc(C)c(S(=O)(=O)NNC(=O)C2CCN(Cc3ccccc3)CC2)c(C)c1	none
CCn1c2ccccc2c2nnc(SCC(=O)c3ccccc3)nc21	none
COc1cccc(NC(=O)Nc2ccc3nsnc3c2)c1	CYP2C9 inhib 64 (no result: sEH act, sEH inh)
COC(=O)C1=C(C)Nc2nc(-c3ccccc3)nn2C1c1ccc(C)o1 (stereo unspecified)	CYP2C19 inh 65.9, CYP2C9 inhib 70.6
COc1ccc(NC(=O)CN(Cc2ccccc2)S(C)(=O)=O)cc1	CYP2C19 inh 79.0
c1ccc(-c2nnc(-c3ccncc3)o2)cc1	CYP2C19 inh 76
CCNC(=O)NC1(C(=O)Nc2ccc3c(c2)OCCO3)CCCCC1	none
O=C(CN1CCN(Cc2ccc3c(c2)OCO3)CC1)N1CCc2[nH]c3ccc(F)cc3c2C1	CYP2C19 inh 84.5, CYP2C9 inhib 75.7
CCCCN(CC)CCNS(=O)(=O)c1ccc2c(c1)oc(=O)n2C	none (no result: sEH act, sEH inh)
N#Cc1ccccc1N=C1CCCN1Cc1ccccc1	CYP2C19 inh 85 (no result: sEH act, sEH inh)
COc1ccc(C2C(C#N)=C(N)Oc3cc(C)n(Cc4ccco4)c(=O)c32)cc1 (stereo unspecified)	CYP2C9 inhib 68
Cc1ccc(-n2c(SCC(N)=O)nc3c([nH]c4ccccc43)c2=O)cc1	CYP2C9 inhib 79 (no result: sEH act, sEH inh)
Cc1cccc(C(=O)NNC2=C(C(=O)C(F)(F)F)CCC2)c1O	CYP2C9 inhib 93.7
Cc1csc2nc(CNC(=O)C3CC=CCC3C(=O)O)cn12 (stereo unspecified)	none
O=C(Nc1ccc(Cl)cc1)N(Cc1nnc2n1CCCCC2)c1ccccc1	none
CS(=O)(=O)N(CC(=O)NC1CC1)c1cccc(F)c1	CYP2C19 inh 88.0
O=C(NCc1ccco1)c1ccc2c(c1)N(Cc1ccccc1)C(=O)CS2	CYP2C9 inhib 78
COC(=O)c1ccccc1NC(=O)C1CCN(S(C)(=O)=O)CC1	none
CC(C)(C)C1CCc2onc(C(=O)N3CCOCC3)c2C1 (stereo unspecified)	none (no result: sEH act, sEH inh)
C=CCSc1nnc2n(-c3ccccc3OC)c(=O)c3c4c(sc3n12)CCC4	none (no result: sEH act, sEH inh)
CC[N+](CC)(CC)C/C(N)=N/O	none
O=C(Nc1ccc(Cl)cc1)N1CCC(c2nc(-c3cccs3)no2)CC1	none (no result: sEH act, sEH inh)
COc1cc(OC)cc(C(=O)NCCn2ccc3ccccc32)c1	CYP2C19 inh 77.7
CC(NC(=O)NC1CCCCC1)C(c1cccs1)N1CCN(c2ccccc2)CC1 (stereo unspecified)	none
NNC(=O)c1cccc(COc2ccccc2Br)c1	CYP2C19 inh 98.0, CYP2C9 inhib 77.6
Cc1ccc2c(CC(=O)NC3=NCCS3)coc2c1	none
O=C(N/N=C/C=C/c1ccccc1)c1cc2c(ccc3ccccc32)o1	none
CC(C)c1nc2ccccc2c2nnc(SCC(=O)NCc3ccco3)n12	CYP2C19 inh 98, CYP2C9 inhib 76
COc1ccc(NC2CC(=O)N(CCc3ccccc3)C2=O)cc1 (stereo unspecified)	none (no result: CYP2C19 activ, CYP2C19 inh, CYP2C9 act, CYP2C9 inhib)
Cc1noc(C(=O)NCc2ccc(F)cc2)c1Cl	none
O=C(COC(=O)c1ccncc1)Nc1cc(Cl)c(Cl)cc1Cl	CYP2C19 inh 98, CYP2C9 inhib 88
O=C(CNC(=O)Cc1ccccc1)NCC(=O)OCc1ccccc1	none
Nc1cc(C(=O)OCC(=O)N2CCCC2)ccc1Cl	none (no result: sEH act, sEH inh)
O=C(C(Cc1ccccc1)NS(=O)(=O)c1cccc2cccnc12)N1CCc2ccccc21 (stereo unspecified)	none
CN1CCc2nc(SCC(=O)Nc3ccc(F)cc3)c(C#N)cc2C1	CYP2C19 inh 89.5, CYP2C9 inhib 75.0
CCCCOC(=O)C(C)Nc1n[nH]c(=S)[nH]c1=O (stereo unspecified)	CYP2C9 inhib 79.4
CCC1Oc2ccc(C)cc2N(CC(=O)N(Cc2ccncc2)Cc2ccco2)C1=O (stereo unspecified)	none (no result: CYP2C19 activ, CYP2C19 inh, CYP2C9 act, CYP2C9 inhib)
O=C(CSc1nnc(-c2ccccc2)o1)OCc1ccccc1	none

Compound activity deposited in PubChem BioAssay by several laboratories.
